Reference: the supplement of paper PMC10849652
The full data set covers some 8,800 targets. This sample favours those with a hit. About 0.5% of all pairs of compound and target were hits.

Columns and labels:
Test in all cases: log2 fold change, soluble protein after heating vs DMSO (PISA); higher = thermal stabilisation; K562 lysate, 10 uM; active = over 0.2 and 3.5 SD of the protein, either way, in both replicates (recomputed)
[1] = compound: C1=CC=C(C=C1)[C@H](COC2=CC3=C(C=C2)NC(=O)N3)NC(=O)C4=CC=CN(C4=O)CC5=CC(=C(C=C5)F)F
Method in brief: (§1)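 The values are log-two fold changes in thermal stability compared with solvent controls and come from duplicates. They were obtained by TMTpro 16plex LC-MS/MS, with channel sums equalised, on the supernatant after 21,000xg for 90 min. That supernatant came from crude K562 extract at 1 mg/mL protein treated with 10 μM compound for 30 min, heated for 3 min across 48°C-58°C, pooled and brought to 0.5% NP-40 at 4°C.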

[2] = compound: CC1=C(SC2=C1C(=N[C@H](C3=NN=C(N32)C)CC(=O)N)C4=CC=C(C=C4)Cl)C
Method in brief: as §1

[3] = compound: CC1=C2C(=CC=C1)N=C(N(C2=O)C3=CC=CC=C3C)CN4C=NC5=C(N=CN=C54)N
Method in brief: as §1

[4] = compound: Cc1sc2c(c1C)C(c1ccc(Cl)cc1)=N[C@@H](CC(=O)OC(C)(C)C)c1nnc(C)n1-2
Method in brief: as §1

[5] = compound: c1ccc([C@@H]2C[C@H]2NC2CCNCC2)cc1
Method in brief: as §1

Measured: log2 fold change

SKA3 (UniProt Q8IX90)
inactive: [1] -0.008 | [2] -0.002 | [3] -0.009 | [4] -0.016 | [5] -0.02

SH3GL1 (UniProt Q99961)
UniProt Q99961, sequence (Q99961 whole entry, looked up): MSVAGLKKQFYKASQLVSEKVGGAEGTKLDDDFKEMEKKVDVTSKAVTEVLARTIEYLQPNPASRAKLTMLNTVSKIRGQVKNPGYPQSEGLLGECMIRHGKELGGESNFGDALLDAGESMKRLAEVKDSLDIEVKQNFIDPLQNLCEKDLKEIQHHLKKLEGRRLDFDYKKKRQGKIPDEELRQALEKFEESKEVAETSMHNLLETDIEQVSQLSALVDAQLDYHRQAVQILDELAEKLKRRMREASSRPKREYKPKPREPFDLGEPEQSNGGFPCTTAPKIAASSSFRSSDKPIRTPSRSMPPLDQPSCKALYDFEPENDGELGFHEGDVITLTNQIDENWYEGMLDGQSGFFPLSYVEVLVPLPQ
inactive: [1] 0.007 | [2] 0.016 | [3] 0.007 | [4] 0.012 | [5] 0.003

SRGN (UniProt P10124)
UniProt P10124, sequence (P10124 whole entry, looked up): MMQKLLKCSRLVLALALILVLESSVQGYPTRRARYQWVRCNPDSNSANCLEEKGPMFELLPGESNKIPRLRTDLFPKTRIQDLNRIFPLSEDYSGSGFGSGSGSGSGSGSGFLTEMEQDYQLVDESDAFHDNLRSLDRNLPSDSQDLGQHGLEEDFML
inactive: [1] 0.101 | [2] 0.14 | [3] 0.063 | [4] -0.03 | [5] -0.196

SLC29A2 (UniProt Q14542)
UniProt Q14542, sequence (Q14542 whole entry, looked up): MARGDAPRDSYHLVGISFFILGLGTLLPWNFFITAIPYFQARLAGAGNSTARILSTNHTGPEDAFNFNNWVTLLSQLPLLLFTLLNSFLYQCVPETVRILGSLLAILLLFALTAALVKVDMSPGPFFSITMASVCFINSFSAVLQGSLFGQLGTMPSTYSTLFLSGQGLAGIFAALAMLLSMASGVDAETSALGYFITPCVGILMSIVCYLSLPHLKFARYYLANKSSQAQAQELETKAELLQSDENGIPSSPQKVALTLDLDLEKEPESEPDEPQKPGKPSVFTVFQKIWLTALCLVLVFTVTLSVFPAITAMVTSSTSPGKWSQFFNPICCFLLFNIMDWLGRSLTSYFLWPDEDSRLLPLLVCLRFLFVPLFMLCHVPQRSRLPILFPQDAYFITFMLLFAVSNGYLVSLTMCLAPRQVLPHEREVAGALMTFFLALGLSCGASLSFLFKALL
inactive: [1] 0.106 | [2] 0.001 | [3] 0.044 | [4] -0.116 | [5] -0.233

STK25 (UniProt O00506)
UniProt O00506, sequence (O00506 whole entry, looked up): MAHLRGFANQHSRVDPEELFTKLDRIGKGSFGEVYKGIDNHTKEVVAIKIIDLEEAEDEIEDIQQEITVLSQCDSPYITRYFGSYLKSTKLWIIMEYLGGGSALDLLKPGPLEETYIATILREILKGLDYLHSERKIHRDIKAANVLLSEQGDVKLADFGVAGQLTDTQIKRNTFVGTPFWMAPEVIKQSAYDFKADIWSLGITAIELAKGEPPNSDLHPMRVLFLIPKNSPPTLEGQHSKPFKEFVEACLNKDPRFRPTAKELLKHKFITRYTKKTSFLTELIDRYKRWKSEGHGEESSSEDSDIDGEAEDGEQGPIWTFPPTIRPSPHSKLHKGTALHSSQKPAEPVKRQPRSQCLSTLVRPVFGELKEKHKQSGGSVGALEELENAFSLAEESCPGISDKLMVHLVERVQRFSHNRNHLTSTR
inactive: [1] -0.05 | [2] 0.035 | [3] -0.062 | [4] 0.053 | [5] -0.048

TAF6L (UniProt Q9Y6J9)
inactive: [1] 0.011 | [2] -0.027 | [3] -0.094 | [4] -0.02 | [5] 0.061

SMG7 (UniProt Q92540)
UniProt Q92540, sequence (Q92540 whole entry, looked up): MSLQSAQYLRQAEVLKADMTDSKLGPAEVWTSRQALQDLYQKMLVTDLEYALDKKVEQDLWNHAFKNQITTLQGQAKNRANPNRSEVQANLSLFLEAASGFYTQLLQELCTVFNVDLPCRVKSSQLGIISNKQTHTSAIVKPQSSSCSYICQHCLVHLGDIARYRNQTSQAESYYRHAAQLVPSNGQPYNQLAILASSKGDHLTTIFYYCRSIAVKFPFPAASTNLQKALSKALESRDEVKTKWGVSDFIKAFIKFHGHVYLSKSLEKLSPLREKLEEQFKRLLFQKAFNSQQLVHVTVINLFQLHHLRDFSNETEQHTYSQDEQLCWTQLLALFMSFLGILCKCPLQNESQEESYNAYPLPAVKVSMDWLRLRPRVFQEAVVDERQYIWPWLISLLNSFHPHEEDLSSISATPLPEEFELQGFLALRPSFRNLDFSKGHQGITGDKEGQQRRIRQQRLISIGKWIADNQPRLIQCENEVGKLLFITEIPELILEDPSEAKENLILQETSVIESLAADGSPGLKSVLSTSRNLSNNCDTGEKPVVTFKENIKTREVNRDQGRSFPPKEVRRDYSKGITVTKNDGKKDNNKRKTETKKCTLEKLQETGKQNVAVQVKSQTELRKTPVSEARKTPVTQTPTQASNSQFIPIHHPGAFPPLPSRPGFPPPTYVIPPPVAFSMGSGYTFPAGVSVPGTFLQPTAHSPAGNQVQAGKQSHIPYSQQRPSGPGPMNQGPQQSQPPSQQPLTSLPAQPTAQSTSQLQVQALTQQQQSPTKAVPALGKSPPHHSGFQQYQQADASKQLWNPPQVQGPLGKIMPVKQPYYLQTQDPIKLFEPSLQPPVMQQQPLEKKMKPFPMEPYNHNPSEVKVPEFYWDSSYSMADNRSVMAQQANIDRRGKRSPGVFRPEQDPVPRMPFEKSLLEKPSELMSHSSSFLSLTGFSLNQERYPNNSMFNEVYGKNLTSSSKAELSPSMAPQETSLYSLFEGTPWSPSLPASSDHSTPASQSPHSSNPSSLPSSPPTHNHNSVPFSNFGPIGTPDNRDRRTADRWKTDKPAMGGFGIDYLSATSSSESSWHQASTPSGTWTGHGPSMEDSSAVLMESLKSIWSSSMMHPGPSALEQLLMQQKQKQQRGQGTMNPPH
inactive: [1] 0.008 | [2] 0.019 | [3] 0.147 | [4] -0.014 | [5] 0.029

SMG6 (UniProt Q86US8)
inactive: [1] 0.097 | [2] -0.041 | [3] -0.043 | [4] 0.076 | [5] 0.073

SLC11A2 isoform 3 (UniProt P49281)
inactive: [1] -0.081 | [2] -0.017 | [3] 0.016 | [4] -0.01 | [5] 0.003

TAF11 (UniProt Q15544)
inactive: [3] 0 | [4] -0.16 | [5] -0.073

SKP2 (UniProt Q13309)
inactive: [3] -0.015 | [4] -0.003 | [5] 0.001

TARDBP (UniProt K7EN94)
inactive: [3] 0.319

STAU1 isoform 3 (UniProt O95793)
inactive: [1] 0.19 | [2] 0.043 | [5] 0.081

STN1 (UniProt Q9H668)
inactive: [1] -0.125 | [2] 0.073 | [3] -0.115 | [5] -0.049

SLCO4A1 (UniProt Q96BD0)
UniProt Q96BD0, sequence (Q96BD0 whole entry, looked up): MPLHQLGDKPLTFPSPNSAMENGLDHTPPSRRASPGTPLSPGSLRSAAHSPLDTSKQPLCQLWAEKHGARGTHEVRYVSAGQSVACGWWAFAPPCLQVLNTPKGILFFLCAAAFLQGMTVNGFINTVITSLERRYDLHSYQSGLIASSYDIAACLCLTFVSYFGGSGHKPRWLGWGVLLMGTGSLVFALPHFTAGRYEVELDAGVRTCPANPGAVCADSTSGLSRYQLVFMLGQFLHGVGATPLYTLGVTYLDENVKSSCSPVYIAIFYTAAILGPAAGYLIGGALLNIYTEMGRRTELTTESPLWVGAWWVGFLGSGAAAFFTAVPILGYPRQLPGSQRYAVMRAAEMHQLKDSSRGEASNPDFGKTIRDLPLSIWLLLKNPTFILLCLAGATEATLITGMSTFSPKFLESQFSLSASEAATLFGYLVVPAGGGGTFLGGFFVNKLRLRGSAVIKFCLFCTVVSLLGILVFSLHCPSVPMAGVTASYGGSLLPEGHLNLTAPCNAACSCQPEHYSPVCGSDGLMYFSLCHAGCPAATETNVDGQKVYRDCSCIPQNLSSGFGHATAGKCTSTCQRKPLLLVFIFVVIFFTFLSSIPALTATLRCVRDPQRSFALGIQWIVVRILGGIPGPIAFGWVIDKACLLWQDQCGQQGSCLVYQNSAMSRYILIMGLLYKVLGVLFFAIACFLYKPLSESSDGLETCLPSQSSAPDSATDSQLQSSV
inactive: [1] 0.203 | [2] -0.372 | [5] -0.013

SLC30A6 isoform 2 (UniProt Q6NXT4)
inactive: [1] 0.033 | [2] -0.046 | [3] 0.116 | [5] -0.059

SLC25A36 (UniProt Q96CQ1)
UniProt Q96CQ1, sequence (Q96CQ1 whole entry, looked up): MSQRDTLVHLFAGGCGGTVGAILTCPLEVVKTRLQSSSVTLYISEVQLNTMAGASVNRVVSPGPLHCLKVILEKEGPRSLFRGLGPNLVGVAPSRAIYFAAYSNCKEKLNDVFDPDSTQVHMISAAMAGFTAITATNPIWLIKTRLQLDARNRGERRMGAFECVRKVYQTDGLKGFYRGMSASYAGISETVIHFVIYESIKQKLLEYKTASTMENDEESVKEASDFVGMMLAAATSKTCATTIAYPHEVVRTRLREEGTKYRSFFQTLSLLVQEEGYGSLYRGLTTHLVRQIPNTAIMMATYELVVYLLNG
inactive: [3] 0.013 | [4] 0.035 | [5] 0

SNUPN (UniProt O95149)
inactive: [1] -0.013 | [2] -0.018 | [3] 0.047 | [5] -0.02

SNRPD2 (UniProt K7EJB5)
inactive: [3] 0.024 | [4] -0.047

STK26 isoform 3 (UniProt Q9P289)
inactive: [4] 0.166

SIX5 (UniProt Q8N196)
inactive: [1] -0.011 | [2] 0.034 | [4] -0.037 | [5] 0.209

STK17B (UniProt O94768)
inactive: [4] -0.029

STK17A (UniProt Q9UEE5)
inactive: [5] 0.148

SHB (UniProt Q15464)
inactive: [4] 0.033 | [5] 0.086

SLC22A18 (UniProt Q96BI1)
inactive: [1] 0.07 | [2] 0.048 | [3] -0.036 | [5] -0.088

SNAP23 isoform 2 (UniProt O00161)
inactive: [3] 0.045 | [5] -0.038

SMIM1 (UniProt B2RUZ4)
inactive: [1] 0.053 | [2] -0.054 | [5] -0.028

STAR (UniProt P49675)
UniProt P49675, sequence (P49675 whole entry, looked up): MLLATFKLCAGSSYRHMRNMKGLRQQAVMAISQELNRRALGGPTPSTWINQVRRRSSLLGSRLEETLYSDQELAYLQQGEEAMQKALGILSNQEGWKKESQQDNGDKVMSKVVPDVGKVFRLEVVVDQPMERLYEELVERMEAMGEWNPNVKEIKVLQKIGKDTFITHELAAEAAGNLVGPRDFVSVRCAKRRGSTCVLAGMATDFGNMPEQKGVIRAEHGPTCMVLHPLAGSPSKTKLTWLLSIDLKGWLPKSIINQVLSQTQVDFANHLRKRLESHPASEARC
inactive: [3] 0.048 | [4] -0.077 | [5] -0.028

SZT2 (UniProt Q5T011)
inactive: [1] -0.285 | [2] -0.066 | [4] -0.148 | [5] 0.105

SIN3B (UniProt O75182)
inactive: [3] -0.129 | [5] 0.052

SHC1 (UniProt P29353)
inactive: [5] 0.201

STK38L (UniProt Q9Y2H1)
inactive: [4] -0.031

SRC isoform 2 (UniProt P12931)
UniProt P12931, sequence (P12931 whole entry, looked up): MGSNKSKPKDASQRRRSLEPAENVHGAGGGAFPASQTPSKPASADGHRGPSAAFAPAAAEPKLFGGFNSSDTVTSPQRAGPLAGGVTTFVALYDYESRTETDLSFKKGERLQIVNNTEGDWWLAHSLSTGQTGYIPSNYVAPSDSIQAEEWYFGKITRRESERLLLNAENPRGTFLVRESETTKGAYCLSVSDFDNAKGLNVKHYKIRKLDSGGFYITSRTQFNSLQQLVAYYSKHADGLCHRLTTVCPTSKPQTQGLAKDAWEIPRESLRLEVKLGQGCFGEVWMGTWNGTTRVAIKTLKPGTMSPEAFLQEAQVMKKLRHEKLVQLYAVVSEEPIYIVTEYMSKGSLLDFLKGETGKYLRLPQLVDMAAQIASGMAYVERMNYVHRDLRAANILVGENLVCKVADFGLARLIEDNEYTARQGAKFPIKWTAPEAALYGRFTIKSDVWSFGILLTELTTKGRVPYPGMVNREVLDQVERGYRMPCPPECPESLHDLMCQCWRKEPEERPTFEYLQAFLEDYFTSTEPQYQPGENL
inactive: [1] -0.052 | [4] -0.105 | [5] 0.017
active: [2] -0.412

SLC41A1 (UniProt Q8IVJ1)
inactive: [5] -0.016

SPPL2A (UniProt Q8TCT8)
inactive: [1] -0.148 | [2] 0.118 | [3] 0.087 | [5] 0.098

SLC12A6 isoform 2 (UniProt Q9UHW9)
inactive: [4] -0.179

SMPD2 (UniProt O60906)
inactive: [4] -0.244 | [5] -0.05

SSX5 isoform 2 (UniProt O60225)
inactive: [1] 0.022 | [2] 0.03 | [3] -0.157 | [5] -0.253

SLC35A3 isoform 2 (UniProt Q9Y2D2)
inactive: [3] 0.008 | [5] -0.57

SMARCA4 isoform 4 (UniProt P51532)
inactive: [4] -0.007 | [5] 0.131

SNAPC2 (UniProt Q13487)
inactive: [1] 0.107 | [2] 0.302 | [4] 0.101 | [5] 0.004

SLC40A1 (UniProt Q9NP59)
UniProt Q9NP59, sequence (Q9NP59 whole entry, looked up): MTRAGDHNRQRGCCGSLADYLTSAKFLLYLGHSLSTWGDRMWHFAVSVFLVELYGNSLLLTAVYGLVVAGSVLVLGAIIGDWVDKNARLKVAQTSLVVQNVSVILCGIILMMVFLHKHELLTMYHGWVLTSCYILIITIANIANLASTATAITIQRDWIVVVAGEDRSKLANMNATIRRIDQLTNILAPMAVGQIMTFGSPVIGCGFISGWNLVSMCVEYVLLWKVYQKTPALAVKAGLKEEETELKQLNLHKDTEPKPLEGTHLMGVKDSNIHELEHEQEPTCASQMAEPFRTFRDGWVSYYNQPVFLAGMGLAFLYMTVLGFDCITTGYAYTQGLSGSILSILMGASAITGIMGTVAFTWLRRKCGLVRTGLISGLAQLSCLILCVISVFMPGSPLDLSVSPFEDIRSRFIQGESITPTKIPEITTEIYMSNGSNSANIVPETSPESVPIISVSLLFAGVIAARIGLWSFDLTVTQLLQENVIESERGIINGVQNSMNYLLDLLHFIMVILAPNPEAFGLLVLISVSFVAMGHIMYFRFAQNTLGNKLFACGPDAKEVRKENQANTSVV
inactive: [3] 0.013 | [4] -0.107 | [5] -0.205
